Measured values from PubChem BioAssay AID493131 (Broad Institute, 2011).
Among all 340,000 compounds or so, about 3,300 (0.97%) were called active. The sample holds actives, similar compounds and a random draw of the others, so the mix is not that of the screen.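 How the source made its calls: active means mean activation above about 17%, with every replicate also reaching it (limit read from the data, passing the limit was not always enough); inconclusive means only one of the two conditions met; inactive means the rest.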

Molecular target: Protein FosB (Mus musculus) (UniProt P13346)
Sequence (P13346 whole entry, looked up): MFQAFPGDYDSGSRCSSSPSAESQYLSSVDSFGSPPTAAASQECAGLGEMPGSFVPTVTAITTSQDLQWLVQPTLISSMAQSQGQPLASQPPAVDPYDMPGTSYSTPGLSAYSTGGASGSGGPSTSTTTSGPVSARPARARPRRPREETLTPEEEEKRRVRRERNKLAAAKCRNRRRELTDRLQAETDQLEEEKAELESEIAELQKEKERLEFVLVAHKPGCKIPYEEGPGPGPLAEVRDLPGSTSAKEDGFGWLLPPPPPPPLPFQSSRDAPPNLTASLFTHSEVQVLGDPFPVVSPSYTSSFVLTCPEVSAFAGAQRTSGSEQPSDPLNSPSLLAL
Assay: enhancers of mouse delta FosB DNA binding – biochemical, fluorescence polarization, TAMRA-CDK5 oligo, single point, primary screen (AID 493131);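 further: fluorescence polarization rise as delta FosB binds a TAMRA Cdk5 AP-1 oligo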
Details: purified delta FosB, at 25 µM, hits give high values, percent of positive-control signal above neutral wells

Row | SMILES | activation
1 | O=C(/C=C/c1ccc(F)cc1)NCCNC(=O)/C=C/c1ccc(F)cc1 | 53.1% (active)
2 | CCOC(=O)COn1c(=O)c(-c2ccc(OCC)cc2)[n+]([O-])c2ccccc21 | -3.65% (inactive)
3 | COc1ccccc1NC(=O)CCC(=O)OC(C)C(=O)c1ccccc1 (stereo not drawn) | -0.918% (inactive)
4 | COc1ccc(-c2cc3ncccc3cn2)cc1 | -21.2% (inactive)
5 | O=C(NCc1ccco1)c1cc2sccc2n1Cc1ccc(F)cc1 | -6.3% (inactive)
6 | CCN(CC)C(=O)C(=O)c1cn(CC(=O)NCc2ccc3c(c2)OCO3)c2ccccc12 | -0.7% (inactive)
7 | CC(C)Nc1ccc(-n2nc3ccccc3[n+]2[O-])cc1 | -2.96% (inactive)
8 | COc1ccc(Cl)cc1NC(=O)CNc1ccccc1F | 0.137% (inactive)
9 | N#Cc1c(NC(=O)CSc2nc3ccccc3c(=O)n2Cc2ccco2)sc2c1CCCC2 | 6.6% (inactive)
10 | O=C(N/N=C/c1cccc(Br)c1)c1ccc(N2CCCC2=O)cc1 | 86.6% (active)
11 | CS(=O)(=O)N(CC(=O)NCc1ccco1)c1ccc2c(c1)OCO2 | 2.32% (inactive)
12 | CCCC1C(=O)N2C(N(C)C)=Nc3ccc(C)cc3N2C1=O (stereo not drawn) | 6.69% (inactive)
13 | CC12CN(Cc3ccccc3)CC(C)(CN(Cc3ccccc3)C1)C2=NO | -1.53% (inactive)
14 | COc1ccccc1OCC(=O)Nc1ccccc1C(=O)NC1CC1 | -0.401% (inactive)
15 | Cc1noc(C)c1NC(=O)Nc1cccc2c1O[C@H](CN(C)C(=O)Nc1ccccc1)[C@@H](C)CN([C@H](C)CO)C2=O | 4.59% (inactive)
16 | Cc1nnnn1/C(=C\c1ccccc1)C(=O)OCC(=O)N1CC2(C)CC1CC(C)(C)C2 (stereo not drawn) | -16.8% (inactive)
17 | COc1ccc(-c2cc(=O)c3c(O)cc(O[C@@H]4O[C@H](CO[C@@H]5O[C@@H](C)[C@H](O)[C@@H](O)[C@H]5O)[C@@H](O)[C@H](O)[C@H]4O)cc3o2)cc1O | 74.8% (active)
18 | Cc1ccccc1NC(=O)c1ccc(COc2ccc3c(C)cc(=O)oc3c2)cc1 | 22.2% (active)
19 | COc1c(O)cc2oc(-c3ccc(O)c(O)c3)cc(=O)c2c1O | -4.25% (inactive)
20 | Cn1ncc2c(NNC(=O)Cc3cccc4ccccc34)ncnc21 | 2.75% (inactive)

Row | SMILES | activation
21 | C=CCNC(=O)c1cc(-c2ccccc2O)on1 | -2.37% (inactive)
22 | O=C(NN=Cc1ccccc1O)NN=Cc1ccccc1O | 8.66% (inactive)
23 | Oc1c(C(c2ccco2)N2CCC3(CC2)OCCO3)sc2ncnn12 (stereo not drawn) | -7.56% (inactive)
24 | COc1ccc(/C=C/C(=O)Nc2ccc(C34CC5CC(CC(O)(C5)C3)C4)cc2)cc1OC | 51.4% (active)
25 | O=C1c2cccc3cccc(c23)C(=O)N1c1cccc(O)c1 | 27.4% (active)
26 | COc1cc(C)ccc1OCC(=O)OCC(=O)c1ccc[nH]1 | 6.43% (inactive)
27 | Cc1cccc(-n2nc3c(c2NC(=O)c2cc4ccccc4o2)CS(=O)(=O)C3)c1 | -22.1% (inactive)
28 | CCC(C)NC(=O)c1ccc(NC(=O)CC2SC(N3CCCCC3)=NC2=O)cc1 (stereo not drawn) | -9.42% (inactive)
29 | N#CC(C#N)=CN=c1ccn(Cc2ccc(Cl)cc2Cl)cc1 | -0.0405% (inactive)
30 | CCCOc1ccc(C(=O)C(CCC(CNCC)C(=O)c2ccc(OCCC)cc2)CNCC)cc1 (stereo not drawn) | 18.7% (active)
31 | CCOc1ccc(Cn2nnc(C(=O)Nc3ccc(OC)cc3OC)c2N)cc1 | 7.56% (inactive)
32 | CCOc1ccccc1NC(=O)Cn1ncc2ccc([N+](=O)[O-])cc21 | -5.27% (inactive)
33 | COc1ccc(-c2cc3nc(C)c(CCC(=O)NC(C)CCc4ccco4)c(C)n3n2)c(OC)c1 (stereo not drawn) | -2.13% (inactive)
34 | CCN1/C(=C\c2ccc3ccccc3[n+]2CC)Sc2cc(C)ccc21 | 54.5% (active)
35 | COc1ccc(CCNC(=O)CSc2nc3[nH]ncc3c(=O)n2-c2cccc(C(F)(F)F)c2)cc1OC | 0.114% (inactive)
36 | CCN(CC(=O)NCc1cccs1)c1nnnn1-c1ccccc1 | 1.6% (inactive)
37 | NC(=O)c1nnsc1-c1ccc(-c2snnc2C(N)=O)cc1 | 12.3% (inactive)
38 | Cc1ccc(OS(=O)Nc2cccc3nccnc23)cc1 (stereo not drawn) | -0.877% (inactive)
39 | O=C(O)c1ccccc1C(=O)NC1=NN(c2ccccc2)CC1 | -3.52% (inactive)
40 | Cc1ccc(C(=O)NNC(=O)c2cc3cc4ccccc4nc3s2)cc1 | 26.4% (active)

Row | SMILES | activation
41 | COc1cccc(/C=N/NC(=O)c2[nH]nc3c2CCc2ccccc2-3)c1O | 76.1% (active)
42 | O=S(=O)(Nc1ccc(OC(F)(F)F)cc1)c1cccc2nonc12 | 2.63% (inactive)
43 | Cc1ccc(C(C)C)c(OCCSc2nc3ccccc3n2CC(=O)O)c1 | -20.9% (inactive)
44 | Cc1ccccc1CC1(CO)CCCN(Cc2ccc3c(c2)OCCO3)C1 (stereo not drawn) | -8.09% (inactive)
45 | Cc1cc(=O)[nH]c2nnnn12 | -4.86% (inactive)
46 | Cc1n[nH]c(=O)c2c1nnn2Cc1ccc(F)cc1 | 0.186% (inactive)
47 | COc1ccc(C(=O)N(C)Cc2ccc(OC)c(OC)c2OC)cc1S(=O)(=O)N1CCOCC1 | -8.82% (inactive)
48 | O=C(Cc1cccs1)N/N=C/c1ccc(OCc2ccccc2)cc1 | -8.99% (inactive)
49 | Clc1ccc(-n2nnnc2-c2cnc(-c3ccccn3)nc2-c2cccs2)cc1 | -8.45% (inactive)
50 | Cc1ccc2occ(/C=N/NC(=O)c3ccccc3C)c(=O)c2c1 | -9.18% (inactive)
51 | COc1ccc(C2CC(=O)Nc3sc(=N)c4c(N)c(C#N)c(N)nc4c32)cc1OC (stereo not drawn) | 2.35% (inactive)
52 | C#CCOCCOCCOCCNc1nc(N2CCN(C(=O)[C@H](CCCCN)n3cc(CCC(=O)O)nn3)CC2)nc(N2CCN(C(=O)[C@H](CCCCN)n3cc(CC(C)O)nn3)CC2)n1 (stereo partly drawn) | 2.6% (inactive)
53 | COc1cc(CNCc2ccc(OC)c3ccccc23)cc(OC)c1OC | -10.2% (inactive)
54 | COc1cc(OC)cc(C(=O)NC(C(=O)N2CCC2)C(C)C)c1 (stereo not drawn) | 0.275% (inactive)
55 | CCOCCCNC(=O)C(NC(=O)c1ccc(=O)[nH]c1)c1ccc(Cl)cc1 (stereo not drawn) | -7.55% (inactive)
56 | O=C(Nc1ccc2ccccc2c1)/C(=C\c1ccc2c(c1)OCO2)NC(=O)c1ccco1 | 5.94% (inactive)
57 | COc1ccc(C(=O)n2nc(-c3ccc(C)cc3)nc2N)cc1OC | 8.05% (inactive)
58 | O=C(COC(=O)c1ccc(S(=O)(=O)N2CCc3ccccc3C2)cc1)NC(=O)NCc1ccco1 | 61.2% (active)
